Targets with a hit are over-represented here; the source holds about 8,800 in all. About 0.5% of all pairs of compound and target were hits. A number with no mark means an inactive call.
Key:
Assay in all cases: log2 fold change, soluble protein after heating vs DMSO (PISA); higher = thermal stabilisation; K562 lysate, 10 uM; active = over 0.2 and 3.5 SD of the protein, either way, in both replicates (recomputed)
vemurafenib = compound: CCCS(=O)(=O)Nc1ccc(F)c(C(=O)c2c[nH]c3ncc(-c4ccc(Cl)cc4)cc23)c1F [vemurafenib]
How it was run: (§1)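 Soluble protein was defined as the supernatant remaining after 21,000xg for 90 min, following pooling of heated aliquots and adjustment to 0.5% NP-40 at 4°C. Before that, crude K562 extract at 1 mg/mL protein in PBS pH 7.4 with 1 mM MgCl2 was treated with 10 μM compound for 30 min and heated for 3 min across 48°C-58°C. Quantification used TMTpro 16plex LC-MS/MS with channel sums equalised, and values are log-two fold changes in thermal stability relative to solvent controls from duplicates.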

[1] = compound: CCCS(=O)(=O)Nc1ccc(F)c(C(=O)c2c[nH]c3ncc(Cl)cc23)c1F
How it was run: as §1

barasertib = compound: CCN(CCCOc1ccc2c(Nc3cc(CC(=O)Nc4cccc(F)c4)[nH]n3)ncnc2c1)CCOP(=O)(O)O [barasertib]
How it was run: as §1

[2] = compound: CC[C@@H]1C(=O)N(C)c2cnc(Nc3ccc(C(=O)NC4CCN(C)CC4)cc3OC)nc2N1C1CCCC1
How it was run: as §1

volasertib = compound: CC[C@@H]1C(=O)N(C)c2cnc(Nc3ccc(C(=O)N[C@H]4CC[C@H](N5CCN(CC6CC6)CC5)CC4)cc3OC)nc2N1C(C)C [volasertib]
How it was run: as §1

[3] = compound: CCn1c(C(=O)N(C2CC2)C2CC2)cc2c3c(ncn3C)c(Nc3cc(C)n(C)n3)nc21
How it was run: as §1

[4] = compound: CCn1cc(-c2ccnc3[nH]c(-c4cccc(CN(C)C)c4)cc23)c(-c2ccc(NC(=O)N(C)C)cc2)n1
How it was run: as §1

[5] = compound: CN1CCC(CNc2ccc3ncc(-c4cccc(OC(F)(F)F)c4)n3n2)CC1
How it was run: as §1

saracatinib = compound: CN1CCN(CCOc2cc(OC3CCOCC3)c3c(Nc4c(Cl)ccc5c4OCO5)ncnc3c2)CC1 [saracatinib]
How it was run: as §1

sotrastaurin = compound: CN1CCN(c2nc(C3=C(c4c[nH]c5ccccc45)C(=O)NC3=O)c3ccccc3n2)CC1 [sotrastaurin]
How it was run: as §1

alvocidib = compound: CN1CC[C@H](c2c(O)cc(O)c3c(=O)cc(-c4ccccc4Cl)oc23)[C@H](O)C1 [alvocidib]
How it was run: as §1

Tubastatin A = compound: CN1CCc2c(c3ccccc3n2Cc2ccc(C(=O)NO)cc2)C1 [Tubastatin A]
How it was run: as §1

[6] = compound: CNC(=O)C1=CC=CC=C1NC2=NC(=NC=C2Cl)NC3=C(C=C(C=C3)N4CCOCC4)OC
How it was run: as §1

defactinib = compound: CNC(=O)c1ccc(Nc2ncc(C(F)(F)F)c(NCc3nccnc3N(C)S(C)(=O)=O)n2)cc1 [defactinib]
How it was run: as §1

[7] = compound: CNc1nc(-c2ccc3c(N)n[nH]c3c2)cc(N2C[C@@H](C(=O)NC3CCCCC3)CC[C@H]2C)n1
How it was run: as §1

encorafenib = compound: COC(=O)N[C@@H](C)CNc1nccc(-c2cn(C(C)C)nc2-c2cc(Cl)cc(NS(C)(=O)=O)c2F)n1 [encorafenib]
How it was run: as §1

[8] = compound: COC(=O)[C@H](CCSC)NC(=O)C1=C(C=C(C=C1)NC[C@H](CS)N)C2=CC=CC=C2
How it was run: as §1

alisertib = compound: COc1cc(Nc2ncc3c(n2)-c2ccc(Cl)cc2C(c2c(F)cccc2OC)=NC3)ccc1C(=O)O [alisertib]
How it was run: as §1

[9] = compound: COc1cc2nc(-c3cc(F)ccc3O)nc(N[C@@H]3CNC[C@H]3C(C)(C)O)c2cc1OC
How it was run: as §1

gefitinib = compound: COc1cc2ncnc(Nc3ccc(F)c(Cl)c3)c2cc1OCCCN1CCOCC1 [gefitinib]
How it was run: as §1

UniProt Q9HD20, sequence (Q9HD20 whole entry, looked up): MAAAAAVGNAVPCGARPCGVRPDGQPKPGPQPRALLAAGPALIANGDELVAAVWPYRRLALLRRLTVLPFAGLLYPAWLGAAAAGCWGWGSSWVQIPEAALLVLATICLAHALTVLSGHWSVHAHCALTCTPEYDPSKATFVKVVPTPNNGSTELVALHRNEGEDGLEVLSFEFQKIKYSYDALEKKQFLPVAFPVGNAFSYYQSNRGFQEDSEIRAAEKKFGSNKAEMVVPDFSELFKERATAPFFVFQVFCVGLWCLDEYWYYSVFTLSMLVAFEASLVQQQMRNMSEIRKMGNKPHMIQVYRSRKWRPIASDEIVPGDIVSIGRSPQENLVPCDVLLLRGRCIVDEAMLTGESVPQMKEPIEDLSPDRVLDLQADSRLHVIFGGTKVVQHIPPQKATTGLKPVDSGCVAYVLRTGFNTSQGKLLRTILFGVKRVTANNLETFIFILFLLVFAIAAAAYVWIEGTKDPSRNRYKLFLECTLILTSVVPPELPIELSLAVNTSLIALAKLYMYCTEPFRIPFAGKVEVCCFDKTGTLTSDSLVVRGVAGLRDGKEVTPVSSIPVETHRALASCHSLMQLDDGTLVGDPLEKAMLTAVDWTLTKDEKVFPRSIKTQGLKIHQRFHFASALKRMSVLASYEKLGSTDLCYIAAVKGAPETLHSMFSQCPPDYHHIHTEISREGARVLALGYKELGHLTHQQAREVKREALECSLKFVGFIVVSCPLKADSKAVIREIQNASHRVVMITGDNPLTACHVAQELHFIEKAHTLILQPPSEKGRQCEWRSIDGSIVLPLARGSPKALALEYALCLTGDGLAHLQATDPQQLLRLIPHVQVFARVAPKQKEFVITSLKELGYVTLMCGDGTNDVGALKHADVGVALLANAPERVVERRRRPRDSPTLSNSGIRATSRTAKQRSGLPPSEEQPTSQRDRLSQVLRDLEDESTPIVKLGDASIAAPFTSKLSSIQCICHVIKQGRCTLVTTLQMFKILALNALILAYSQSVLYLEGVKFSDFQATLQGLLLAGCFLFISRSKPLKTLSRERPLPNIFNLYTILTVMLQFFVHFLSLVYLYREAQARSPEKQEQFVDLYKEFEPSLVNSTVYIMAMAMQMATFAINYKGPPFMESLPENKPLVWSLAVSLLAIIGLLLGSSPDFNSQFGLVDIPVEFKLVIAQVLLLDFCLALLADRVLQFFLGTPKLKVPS
UniProt Q6P4E1, sequence (Q6P4E1 whole entry, looked up): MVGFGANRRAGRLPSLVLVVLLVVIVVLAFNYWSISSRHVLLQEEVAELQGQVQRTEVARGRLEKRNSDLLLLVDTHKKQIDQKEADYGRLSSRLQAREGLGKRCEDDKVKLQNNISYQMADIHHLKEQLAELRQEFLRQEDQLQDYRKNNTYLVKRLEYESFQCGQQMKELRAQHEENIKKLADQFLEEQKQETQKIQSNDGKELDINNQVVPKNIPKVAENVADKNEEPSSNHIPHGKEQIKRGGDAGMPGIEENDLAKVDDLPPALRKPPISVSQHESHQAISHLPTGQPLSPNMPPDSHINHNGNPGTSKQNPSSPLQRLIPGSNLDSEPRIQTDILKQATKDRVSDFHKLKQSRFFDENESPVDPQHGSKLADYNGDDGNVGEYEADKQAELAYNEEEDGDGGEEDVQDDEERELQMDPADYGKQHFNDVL
UniProt P83916, sequence (P83916 whole entry, looked up): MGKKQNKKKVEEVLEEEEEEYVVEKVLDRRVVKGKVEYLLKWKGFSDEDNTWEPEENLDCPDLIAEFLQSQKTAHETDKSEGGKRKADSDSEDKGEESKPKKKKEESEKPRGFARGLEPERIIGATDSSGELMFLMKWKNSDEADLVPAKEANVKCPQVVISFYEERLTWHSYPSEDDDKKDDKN
UniProt Q9UEE9, sequence (Q9UEE9 whole entry, looked up): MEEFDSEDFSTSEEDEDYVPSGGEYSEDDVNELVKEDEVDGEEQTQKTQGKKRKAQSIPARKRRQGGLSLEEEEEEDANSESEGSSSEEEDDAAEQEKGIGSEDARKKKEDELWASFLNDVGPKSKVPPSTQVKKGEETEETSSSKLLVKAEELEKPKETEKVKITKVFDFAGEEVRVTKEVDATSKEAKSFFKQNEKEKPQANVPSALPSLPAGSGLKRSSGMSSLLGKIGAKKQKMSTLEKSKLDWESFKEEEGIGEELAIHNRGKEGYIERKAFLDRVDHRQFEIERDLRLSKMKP
UniProt Q86WR0, sequence (Q86WR0 whole entry, looked up): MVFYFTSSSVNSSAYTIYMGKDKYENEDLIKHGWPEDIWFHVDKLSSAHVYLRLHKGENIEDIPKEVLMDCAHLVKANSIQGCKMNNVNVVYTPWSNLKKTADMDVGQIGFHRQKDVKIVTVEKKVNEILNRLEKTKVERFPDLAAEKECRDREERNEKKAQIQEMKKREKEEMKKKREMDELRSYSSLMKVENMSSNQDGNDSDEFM
UniProt O60566, sequence (O60566 whole entry, looked up): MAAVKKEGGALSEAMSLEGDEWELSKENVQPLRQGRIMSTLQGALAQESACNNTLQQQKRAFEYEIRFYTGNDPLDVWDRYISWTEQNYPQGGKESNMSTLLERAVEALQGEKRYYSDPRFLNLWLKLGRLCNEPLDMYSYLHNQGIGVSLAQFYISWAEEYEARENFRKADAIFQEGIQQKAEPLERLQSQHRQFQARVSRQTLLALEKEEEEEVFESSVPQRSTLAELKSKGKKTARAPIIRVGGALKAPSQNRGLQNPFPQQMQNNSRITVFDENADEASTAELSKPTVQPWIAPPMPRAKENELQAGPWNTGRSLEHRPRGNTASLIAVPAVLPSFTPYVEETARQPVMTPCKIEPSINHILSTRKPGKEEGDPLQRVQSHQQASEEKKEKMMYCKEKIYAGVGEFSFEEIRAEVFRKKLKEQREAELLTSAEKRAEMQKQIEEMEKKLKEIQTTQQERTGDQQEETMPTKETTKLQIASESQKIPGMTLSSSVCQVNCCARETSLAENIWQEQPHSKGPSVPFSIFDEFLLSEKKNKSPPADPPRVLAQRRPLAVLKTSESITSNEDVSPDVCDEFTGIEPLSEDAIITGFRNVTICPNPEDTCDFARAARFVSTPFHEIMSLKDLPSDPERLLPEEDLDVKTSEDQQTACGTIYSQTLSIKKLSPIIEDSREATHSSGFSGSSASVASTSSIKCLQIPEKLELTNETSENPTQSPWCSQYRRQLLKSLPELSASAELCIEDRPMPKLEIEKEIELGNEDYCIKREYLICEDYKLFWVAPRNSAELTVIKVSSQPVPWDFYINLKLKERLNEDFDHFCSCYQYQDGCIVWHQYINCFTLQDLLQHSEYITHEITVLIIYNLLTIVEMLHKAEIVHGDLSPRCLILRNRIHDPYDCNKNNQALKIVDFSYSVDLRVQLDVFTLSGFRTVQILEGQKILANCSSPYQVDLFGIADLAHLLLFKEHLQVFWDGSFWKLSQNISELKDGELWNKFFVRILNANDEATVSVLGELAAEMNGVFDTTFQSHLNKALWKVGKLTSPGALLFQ
UniProt Q8N5I9, sequence (Q8N5I9 whole entry, looked up): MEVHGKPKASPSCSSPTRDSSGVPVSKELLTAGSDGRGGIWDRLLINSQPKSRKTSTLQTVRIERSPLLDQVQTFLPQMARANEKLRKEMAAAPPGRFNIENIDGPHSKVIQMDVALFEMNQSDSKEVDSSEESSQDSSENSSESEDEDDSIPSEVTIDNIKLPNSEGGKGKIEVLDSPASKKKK

Target	log2 fold change (vemurafenib)	log2 fold change [1]	log2 fold change (barasertib)	log2 fold change [2]	log2 fold change (volasertib)	log2 fold change [3]	log2 fold change [4]	log2 fold change [5]	log2 fold change (saracatinib)	log2 fold change (sotrastaurin)	log2 fold change (alvocidib)	log2 fold change (Tubastatin A)	log2 fold change [6]	log2 fold change (defactinib)	log2 fold change [7]	log2 fold change (encorafenib)	log2 fold change [8]	log2 fold change (alisertib)	log2 fold change [9]	log2 fold change (gefitinib)
CASC4 (UniProt Q6P4E1)	0	0.02	-0.02	0.009	0.017	0.022	-0.05	-0.008	-0.003	-0.004	-0.03	0.054	0.011	-0.064	-0.044	0.128	-0.012	0.035	-0.004	0.086
CFDP1 (UniProt Q9UEE9)	-0.02	-0.008	-0.066	0.025	0.039	-0.015	-0.311 (active)	0.105	-0.007	0.024	-0.104	0.057	0.042	-0.01	-0.051	0.005	-0.021	-0.013	0.015	-0.005
ATP13A1 (UniProt Q9HD20)	-0.006	0.013	-0.006	0.023	-0.036	0.067	0.004	-0.343 (active)	0.012	-0.012	0.051	0.036	-0.012	0.028	-0.002	-0.008	-0.067	0.055	0.03	0.011
BUB1B isoform 3 (UniProt O60566)	0.024	0.024	0.03	-0.012	-0.014	0.01	0.13	-0.05	-0.006	0.009	-0.032	-0.122	0.018	-0.012	0.018	0.033	0.018	0.002	0.011	-0.005
CHCHD1 (UniProt Q96BP2)	0.157	-0.025	-0.002	0.028	-0.001	-0.075	1.08 (active)	-0.338	0.032	0.16	0.494	0.046	0.028	-0.033	0.087	-0.018	-0.042	0.003	0.023	0.228
CBX1 (UniProt P83916)	0.001	0.015	-0.075	0.028	0.01	0.006	0.301 (active)	-0.111	-0.003	0.038	0.078	0.011	0.011	-0.001	0.025	0.01	-0.055	0.012	-0.025	0.059
C12orf45 (UniProt Q8N5I9)	-0.015	-0.017	-0.022	0.009	0.008	0.023	-0.243	0.116	-0.022	-0.026	-0.13	0.007	0.004	-0.042	0.036	0.05	-0.06	0.016	0.01	0.011
CCDC25 (UniProt Q86WR0)	-0.033	0.008	0.01	0.027	0.005	-0.023	0.581 (active)	-0.079	0.007	-0.009	0.132	0	-0.012	-0.025	0.075	0.008	0.083	-0.027	-0.005	0.01

— the supplement of paper PMC10849652
